From PubChem BioAssay (NCATS)
Inconclusive results are not listed. Entries that show only a call come without a potency. Calls of active or inactive are those of the source. Calls come from the whole dose curve.

target: Atrial natriuretic peptide receptor 1 (Homo sapiens) (UniProt P16066); assay: Natriuretic polypeptide receptor (hNpr1) antagonism - Pilot CMLD screen (AID 1347052); conditions: HEK293 hNpr1 GloSensor cGMP luminescence, ANP-stimulated; series mostly up to 9.22 µM;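 note: HEK293 cells with hNpr1 stimulated by hNppA peptide at 0.1 nM; cGMP level read as GloSensor luciferase luminescence after agonist stimulation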
Sequence (P16066 whole entry, looked up): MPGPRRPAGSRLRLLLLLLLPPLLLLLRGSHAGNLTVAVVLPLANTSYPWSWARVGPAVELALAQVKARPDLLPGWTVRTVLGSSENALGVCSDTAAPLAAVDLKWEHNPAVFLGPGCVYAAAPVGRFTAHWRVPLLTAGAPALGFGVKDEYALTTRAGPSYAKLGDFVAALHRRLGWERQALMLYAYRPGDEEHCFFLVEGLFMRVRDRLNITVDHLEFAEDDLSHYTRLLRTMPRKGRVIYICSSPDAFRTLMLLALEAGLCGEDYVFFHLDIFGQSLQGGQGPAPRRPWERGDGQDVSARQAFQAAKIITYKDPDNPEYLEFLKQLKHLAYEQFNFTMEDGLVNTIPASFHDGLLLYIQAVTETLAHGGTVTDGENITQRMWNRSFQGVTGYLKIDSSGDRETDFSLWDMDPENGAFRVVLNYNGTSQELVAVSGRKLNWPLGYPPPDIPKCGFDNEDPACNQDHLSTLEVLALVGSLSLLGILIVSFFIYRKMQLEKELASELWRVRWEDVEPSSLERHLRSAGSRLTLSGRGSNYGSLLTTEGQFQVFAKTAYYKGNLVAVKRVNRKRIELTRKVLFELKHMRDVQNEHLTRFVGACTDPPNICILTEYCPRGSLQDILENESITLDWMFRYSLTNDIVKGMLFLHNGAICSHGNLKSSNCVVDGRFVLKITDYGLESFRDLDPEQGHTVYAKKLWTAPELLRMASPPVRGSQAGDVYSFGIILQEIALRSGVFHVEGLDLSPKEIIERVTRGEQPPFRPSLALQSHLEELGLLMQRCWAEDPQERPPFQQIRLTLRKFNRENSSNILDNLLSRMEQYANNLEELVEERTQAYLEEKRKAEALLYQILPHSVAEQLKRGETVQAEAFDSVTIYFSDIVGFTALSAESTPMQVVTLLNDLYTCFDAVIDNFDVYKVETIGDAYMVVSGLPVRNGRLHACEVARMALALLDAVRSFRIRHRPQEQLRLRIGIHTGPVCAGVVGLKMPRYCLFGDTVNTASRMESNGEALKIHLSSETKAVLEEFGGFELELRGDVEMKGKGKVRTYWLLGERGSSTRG

Q: How did the Potency turn out when `C[C@]12O[C@@H]1[C@@H](O)C(Br)=C(CO)[C@@H]2O` was run?
A: inactive

Q: `CCCCCCCc1cc2ccccc2c2c(C(=O)OC)c(C(=O)OC)c(C(=O)OC)n12` was tested. Which Potency did it give?
A: inactive

Q: With `C=CC1=C2C=C(C3CC3)N(Cc3ccccc3)C=C2C(=O)C(C)(OC(=O)c2ccco2)C1=O` (stereo not given) as the compound, how does the Potency read?
A: inactive

Q: With `C=CC[C@@H]1C=CC(ON=CC[C@@H]2C=C[C@@H](OC(C)=O)[C@@H](COC(C)=O)O2)[C@H](CO)O1` (stereo not given in full) as the compound, how does the Potency read?
A: inactive

Q: How did the Potency turn out when `O=C(C=Cc1ccccc1)N1CCC[C@H]1CO` was run?
A: inactive

Q: `CCCNC(=O)OC[C@H]1O[C@H](CCON=C2[C@H]3CCn4c(=O)n(-c5ccccc5)c(=O)n4[C@@H]3[C@H](O)[C@@H]3O[C@H]23)C=C[C@H]1Oc1ccc(OC)cc1` was tested. Which Potency did it give?
A: inactive

Q: With `C[C@@H]1C[C@](C)(C(=O)c2ccc3c(c2)OCO3)C=C1c1ccc2c(c1)OCO2` as the compound, how does the Potency read?
A: inactive

Q: With `COCCN1C(=S)NC(c2cccc(F)c2)C(C(=O)OC)=C1C` (stereo not given) as the compound, how does the Potency read?
A: inactive

Q: Which Potency does the source give for `COc1ccc(O[C@H]2C=C[C@@H](c3ccccc3)O[C@H]2COC(=O)CCC(C)=NOC[C@@H](O)COCc2ccco2)cc1` here?
A: inactive

Q: How did the Potency turn out when `CC(CCN1CCCCc2nc(C)c(C)cc21)=NO[C@H](C)c1cn([C@H](CO)Cc2ccccc2)nn1` was run?
A: inactive

Q: With `CC1(O)C(=O)C=C2C=C3CCCN3C=C2C1=O` (stereo not given) as the compound, how does the Potency read?
A: inactive

Q: With `CCC(=O)C[C@@H](NC(=O)OC)c1ccc(F)cc1` as the compound, how does the Potency read?
A: inactive

Q: For `COC(=O)N[C@@H](C=Cc1ccccc1)C[N+](=O)[O-]`, which Potency is on record?
A: inactive

Q: Which Potency does the source give for `CC(=O)C1=CN(CCc2c[nH]c3ccccc23)C(=O)NC1c1ccccc1` (stereo not given) here?
A: inactive

Q: How did the Potency turn out when `CCOC(=O)NN=C1C[C@@H](O)[C@@H](O)[C@@H]2[C@H]3C(=O)N(C4CCCCC4)C(=O)[C@@H]3CC[C@H]12` was run?
A: inactive
